Laboratory results published in PubChem BioAssay AID1159580 (chemical genetic matrix, 2015).
Where “and” joins values, the source holds several entries; their conditions need not be identical. Equal values may be shown once. About 2,000 (36%) of roughly 5,500 compounds were called active. About 18% were inconclusive and are not listed. No stated cut-off is given here; in the data, active means normalized growth mostly below about 0.91 (no sharp cut-off); inconclusive means no clear call, values can overlap the other calls; inactive means mostly above about 0.92. The list shows a part of the results.

Experiment: chemical genetic growth profiling, strain panel (AID 1159580);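 further: tested at 20 µM; growth read once vehicle control cultures reached saturation at 30 °C; 1 = growth at the plate median or of vehicle wells; lower values mean less growth of the strain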
Details: growth OD

Measured: normalized growth

CC(C)OC(=O)Nc1cccc(Cl)c1
inactive: S. cerevisiae deletion strains, locus YAL013W, strain DEP1, active compounds read low 0.988 | S. cerevisiae deletion strains, locus YBR229C, strain ROT2, active compounds read low 0.979 | S. cerevisiae deletion strains, locus YCL029C, strain bik1, active compounds read low 0.991 | S. cerevisiae deletion strains, locus YDL035C, strain GPR1, active compounds read low 0.966 | S. cerevisiae deletion strains, locus YDL074C, strain BRE1, active compounds read low 0.899 | S. cerevisiae deletion strains, locus YDL101C, strain DUN1, active compounds read low 0.986 | S. cerevisiae deletion strains, locus YDL134C, strain PPH21, active compounds read low 0.973 | S. cerevisiae deletion strains, locus YDL185W, strain tfp1, active compounds read low 0.997 | S. cerevisiae deletion strains, locus YDL192W, strain arf1, active compounds read low 0.995 | S. cerevisiae deletion strains, locus YDR101C, strain arx1, active compounds read low 0.984 | S. cerevisiae deletion strains, locus YDR150W, strain NUM1, active compounds read low 0.992 | S. cerevisiae deletion strains, locus YDR162C, strain NBP2, active compounds read low 0.979 | S. cerevisiae deletion strains, locus YDR318W, strain mcm21, active compounds read low 0.978 | S. cerevisiae deletion strains, locus YDR388W, active compounds read low 0.989 | S. cerevisiae deletion strains, locus YDR502C, strain sam2, active compounds read low 0.973 | S. cerevisiae deletion strains, locus YEL061C, strain CIN8, active compounds read low 0.992 | S. cerevisiae deletion strains, locus YER110C, active compounds read low 0.986 | S. cerevisiae deletion strains, locus YER155C, strain BEM2, active compounds read low 0.987 | S. cerevisiae deletion strains, locus YER167W, strain BCK2, active compounds read low 0.949 | S. cerevisiae deletion strains, locus YGL078C, strain dbp3, active compounds read low 0.997 | S. cerevisiae deletion strains, locus YGL086W, strain mad1, active compounds read low 0.995 | S. cerevisiae deletion strains, locus YGL248W, strain PDE1, active compounds read low 0.962 | S. cerevisiae deletion strains, locus YGR078C, strain PAC10, active compounds read low 0.955 | S. cerevisiae deletion strains, locus YGR135W, strain pre9, active compounds read low 0.969 | S. cerevisiae deletion strains, locus YGR229C, strain SMI1, active compounds read low 0.941 | S. cerevisiae deletion strains, locus YHR030C, strain SLT2, active compounds read low 0.983 and 1.01 | S. cerevisiae deletion strains, locus YHR079C, strain IRE1 (second series), active compounds read low 0.973 | S. cerevisiae deletion strains, locus YHR079C, strain IRE1, active compounds read low 0.975 | S. cerevisiae deletion strains, locus YHR094C, strain hxt1, active compounds read low 0.988 | S. cerevisiae deletion strains, locus YHR129C, strain ARP1, active compounds read low 0.993 | S. cerevisiae deletion strains, locus YHR200W, strain rpn10, active compounds read low 0.985 | S. cerevisiae deletion strains, locus YIL066C, strain RNR3, active compounds read low 0.905 | S. cerevisiae deletion strains, locus YIL073C, strain SPO22, active compounds read low 0.895 | S. cerevisiae deletion strains, locus YIL125W, strain kgd1, active compounds read low 0.992 | S. cerevisiae deletion strains, locus YIR030C, strain dcg1, active compounds read low 0.981 | S. cerevisiae deletion strains, locus YJL095W, strain BCK1, active compounds read low 0.976 and 1 | S. cerevisiae deletion strains, locus YJL134W, strain LCB3, active compounds read low 1.01 | S. cerevisiae deletion strains, locus YJL168C, strain set2, active compounds read low 0.987 | S. cerevisiae deletion strains, locus YJL187C, strain SWE1 (second series), active compounds read low 0.99 | S. cerevisiae deletion strains, locus YJR043C, strain POL32, active compounds read low 1.07 | S. cerevisiae deletion strains, locus YJR066W, strain TOR1, active compounds read low 0.937 | S. cerevisiae deletion strains, locus YJR075W, strain HOC1, active compounds read low 0.994 | S. cerevisiae deletion strains, locus YKL009W, strain mrt4, active compounds read low 0.954 | S. cerevisiae deletion strains, locus YKL068W, active compounds read low 0.997 | S. cerevisiae deletion strains, locus YKL085W, strain MDH1 (second series), active compounds read low 0.991 | S. cerevisiae deletion strains, locus YKL085W, strain MDH1, active compounds read low 0.991 | S. cerevisiae deletion strains, locus YKL190W, strain CNB1, active compounds read low 0.98 | S. cerevisiae deletion strains, locus YKR001C, strain vps1, active compounds read low 0.958 | S. cerevisiae deletion strains, locus YLR039C, strain RIC1, active compounds read low 0.951 | S. cerevisiae deletion strains, locus YLR058C, strain SHM2, active compounds read low 0.987 | S. cerevisiae deletion strains, locus YLR102C, strain apc9, active compounds read low 0.987 | S. cerevisiae deletion strains, locus YLR113W, strain HOG1, active compounds read low 0.87 | S. cerevisiae deletion strains, locus YLR262C, strain YPT6, active compounds read low 0.888 | S. cerevisiae deletion strains, locus YLR268W, strain sec22, active compounds read low 0.99 | S. cerevisiae deletion strains, locus YLR330W, strain CHS5, active compounds read low 0.995 | S. cerevisiae deletion strains, locus YLR342W, strain FKS1 (second series), active compounds read low 0.944 | S. cerevisiae deletion strains, locus YLR371W, strain rom2, active compounds read low 0.974 | S. cerevisiae deletion strains, locus YML016C, strain PPZ1, active compounds read low 0.993 | S. cerevisiae deletion strains, locus YML032C, strain rad52, active compounds read low 0.936 | S. cerevisiae deletion strains, locus YML124C, strain tub3, active compounds read low 0.985 | S. cerevisiae deletion strains, locus YMR078C, strain ctf18, active compounds read low 0.935 | S. cerevisiae deletion strains, locus YMR223W, strain ubp8, active compounds read low 0.959 | S. cerevisiae deletion strains, locus YMR263W, strain SAP30, active compounds read low 0.988 | S. cerevisiae deletion strains, locus YMR307W, strain GAS1, active compounds read low 0.891 | S. cerevisiae deletion strains, locus YNL128W, strain TEP1, active compounds read low 1.01 | S. cerevisiae deletion strains, locus YNL153C, strain GIM3, active compounds read low 0.999 | S. cerevisiae deletion strains, locus YNL183C, strain NPR1, active compounds read low 0.94 | S. cerevisiae deletion strains, locus YNL233W, strain BNI4, active compounds read low 1 | S. cerevisiae deletion strains, locus YNL250W, strain rad50, active compounds read low 0.955 | S. cerevisiae deletion strains, locus YNL271C, strain bni1, active compounds read low 0.976 | S. cerevisiae deletion strains, locus YNL298W, strain CLA4, active compounds read low 0.998 | S. cerevisiae deletion strains, locus YNL322C, strain KRE1, active compounds read low 1 | S. cerevisiae deletion strains, locus YNR052C, strain pop2, active compounds read low 0.985 | S. cerevisiae deletion strains, locus YOL006C, strain TOP1, active compounds read low 0.712 | S. cerevisiae deletion strains, locus YOL012C, strain htz1 0.915 | S. cerevisiae deletion strains, locus YOL147C, strain pex11, active compounds read low 0.98 | S. cerevisiae deletion strains, locus YOR061W, strain CKA2, active compounds read low 0.992 | S. cerevisiae deletion strains, locus YOR069W, strain VPS5, active compounds read low 0.996 | S. cerevisiae deletion strains, locus YOR136W, strain idh2, active compounds read low 0.977 | S. cerevisiae deletion strains, locus YOR144C, strain elg1, active compounds read low 0.987 | S. cerevisiae deletion strains, locus YOR184W, strain ser1, active compounds read low 0.906 | S. cerevisiae deletion strains, locus YOR231W, strain MKK1, active compounds read low 0.985 | S. cerevisiae deletion strains, locus YOR316C, strain cot1, active compounds read low 0.995 | S. cerevisiae deletion strains, locus YPL055C, strain LGE1, active compounds read low 0.955 | S. cerevisiae deletion strains, locus YPL241C, strain CIN2, active compounds read low 0.994 | S. cerevisiae deletion strains, locus YPL256C, strain CLN2, active compounds read low 0.992 | S. cerevisiae deletion strains, locus YPR119W, strain clb2, active compounds read low 0.986 | S. cerevisiae deletion strains, locus YPR141C, strain kar3, active compounds read low 0.995 | S. cerevisiae deletion strains, locus YPR163C, strain tif3, active compounds read low 0.983 | S. cerevisiae deletion strains, locus YPR167C, strain met16, active compounds read low 0.986 | S. cerevisiae deletion strains, strain wtn01, active compounds read low 0.976 | S. cerevisiae strains, strain wild type, active compounds read low 0.997
active: S. cerevisiae deletion strains, locus YBR021W, strain FUR4, active compounds read low 0.821 | S. cerevisiae deletion strains, locus YGR252W, strain gcn5, active compounds read low 0.752 | S. cerevisiae deletion strains, locus YLR418C, strain cdc73, active compounds read low 0.828 | S. cerevisiae deletion strains, locus YNL067W, strain RPL9B, active compounds read low 0.301 | S. cerevisiae deletion strains, locus YNL307C, strain MCK1, active compounds read low 0.863
